Tested on: Saccharomyces cerevisiae
Assay: fraction of cells in G1 phase (DNA content, flow cytometry); higher = more cells with unreplicated DNA (G1 delay)
Details: temperature: 30 C; YPD; JTY2953 pdr5 snq2 (sensitized); drug added to: cultures diluted from stationary phase; 6-7 h
In short: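 Overnight cultures of sensitized JTY2953 were diluted 1∶200 into drug at a final 20 µg/ml and fixed after 6–7 h, and further runs treated dividing JTY2953 or BY4741, fixing them 6 h and 4.33 h later respectively. All growth used YPD at 30°C with S. cerevisiae and library drugs. After ethanol fixation and SYTOX Green staining, flow cytometry recorded 10,000 events. The G1 fraction equals the Dean-Jett-Fox G1 peak area over the G1 plus G2/M areas.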

Row | Compound | fraction of cells in G1 phase
1 | CN1CCN(CC(=O)N2c3ccccc3C(=O)Nc3cccnc32)CC1 [Pirenzepine 2HCl] (56.9133 µM) | 0.534
2 | COc1cc([C@@H]2c3cc4c(cc3[C@@H](O[C@@H]3O[C@@H]5CO[C@@H](C)O[C@H]5[C@H](O)[C@H]3O)[C@H]3COC(=O)[C@H]23)OCO4)cc(OC)c1O [Etoposide] (33.9806 µM) | 0.496
3 | COC(=O)c1ccc(=O)c2nc3c(=CO)c(O)cc(=O)c3[nH]c12 [Lomofungin] (63.6422 µM) | 0.495
4 | O=C(O)/C=C/c1ccc(Cn2ccnc2)cc1 [Ozagrel] (87.6221 µM) | 0.471
5 | COc1cc(C(=O)NS(=O)(=O)c2ccccc2C)ccc1Cc1cn(C)c2ccc(NC(=O)OC3CCCC3)cc12 [Zafirlukast] (34.741 µM) | 0.509
6 | CO[C@H]1/C=C/O[C@@]2(C)Oc3c(C)c(O)c4c(O)c(cc(O)c4c3C2=O)NC(=O)/C(C)=C\C=C\[C@H](C)[C@H](O)[C@@H](C)[C@@H](O)[C@@H](C)[C@H](OC(C)=O)[C@@H]1C [Rifamycin sv] (28.7035 µM) | 0.477
7 | NNC(=O)c1ccncc1 [Isoniazid] (145.834 µM) | 0.518
8 | CC[C@]1(O)C[C@@H]2CN(CCc3c([nH]c4ccccc34)[C@@](C(=O)OC)(c3cc4c(cc3OC)N(C)[C@H]3[C@@](O)(C(N)=O)[C@H](O)[C@]5(CC)C=CCN6CC[C@]43[C@@H]65)C2)C1 [Vindesine] (26.5271 µM) | 0.478
9 | O=C(O)C(=O)O.[NH-][C@@H]1CCCC[C@H]1[NH-].[Pt+2] [Oxaliplatin] (50.3396 µM) | 0.493

From the supplement of paper PMC3342239
